29 sequences from the supplement of paper PMC3545927 can be followed below.

In the assay the target is furin, P09958. The assay can be described thus: furin cleavage Z-score vs untreated control; higher = more cleavage, active = 3.5 or more, inactive = 1 or less, 8 variable residues between constant flanks. The essentials: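 Magnetic beads held 8-mer peptides by the N-terminus, each fused to a cDNA oligonucleotide, and purified furin was added for 7.5, 15 or 30 min. Released DNA was sequenced after PCR adapter tagging. The cleavage Z-score is the log count relative to furin-free reactions, lowess-adjusted and divided by median absolute deviation.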
furin, P09958, sequence (P09958 whole entry, the tested form may be a part): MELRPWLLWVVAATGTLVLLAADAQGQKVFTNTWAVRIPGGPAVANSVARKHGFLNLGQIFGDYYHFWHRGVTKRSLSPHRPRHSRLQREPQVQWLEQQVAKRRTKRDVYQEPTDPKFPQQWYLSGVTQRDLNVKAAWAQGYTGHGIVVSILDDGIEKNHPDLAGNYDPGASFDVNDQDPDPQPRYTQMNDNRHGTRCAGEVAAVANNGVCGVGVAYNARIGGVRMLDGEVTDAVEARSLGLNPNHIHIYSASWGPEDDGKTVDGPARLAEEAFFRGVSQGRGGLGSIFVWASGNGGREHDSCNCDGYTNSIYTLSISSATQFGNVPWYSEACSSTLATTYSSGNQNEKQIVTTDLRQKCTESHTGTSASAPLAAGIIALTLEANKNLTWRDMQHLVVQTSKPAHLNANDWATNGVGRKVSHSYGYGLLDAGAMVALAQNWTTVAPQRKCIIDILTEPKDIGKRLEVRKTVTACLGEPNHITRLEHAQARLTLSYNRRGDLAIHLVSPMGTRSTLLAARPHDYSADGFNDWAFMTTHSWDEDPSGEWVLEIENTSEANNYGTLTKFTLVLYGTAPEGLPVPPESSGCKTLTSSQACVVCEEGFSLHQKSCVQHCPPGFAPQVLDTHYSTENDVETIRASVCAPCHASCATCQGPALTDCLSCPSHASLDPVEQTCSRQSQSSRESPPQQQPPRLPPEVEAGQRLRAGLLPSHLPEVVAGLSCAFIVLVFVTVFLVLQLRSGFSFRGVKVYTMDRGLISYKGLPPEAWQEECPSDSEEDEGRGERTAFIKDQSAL

The list shows a part of the results. How many sequences the whole screen found active is unknown.
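Also: purified furin at 1:10 enzyme:substrate in 50 mM HEPES pH 7.5.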

On to CATTPWSGSWAGNASASA [HC47], for which the “furin cleavage Z-score” value was -0.899 (inactive) (7.5 min), -0.0349 (inactive) (15 min) and -1.02 (inactive) (30 min).
For CAVICCSMSYAGNASASA [HC2004], in that order: -1.33 (inactive), -0.628 (inactive) and 0.99 (inactive).
CAEKSRAKRQAGNASASA [FS-231]: the “furin cleavage Z-score” value is, setting by setting: (7.5 min) 9.72 (active); (15 min) 8.1 (active); (30 min) 6.51 (active).
On the same counts, the results for CANQVEGEVQAGNASASA [HC687] are -1.48 (inactive), -0.19 (inactive) and -1.34 (inactive).
For CARVPCHRPSAGNASASA [HC2313], in that order: -0.0296 (inactive), 0.363 (inactive) and -0.117 (inactive).
On the same counts, the results for CAFRVRSRRWAGNASASA [FS-328] are 8.66 (active), 9.61 (active) and 9.2 (active).
Consider CAFRNRNQRIAGNASASA [FS-235], for which the “furin cleavage Z-score” value (7.5 min) was -0.28 (inactive), the “furin cleavage Z-score” value (15 min) is -1.55 (inactive) and the “furin cleavage Z-score” value (30 min) was 0.794 (inactive).
For CAQKVRPRRWAGNASASA [FS-80], the “furin cleavage Z-score” value by setting is: (7.5 min) 9.9 (active); (15 min) 11.7 (active); (30 min) 9.5 (active).
On the same counts, the results for CAQKDRARRPAGNASASA [FS-1605] are 0.51 (inactive), -1.09 (inactive) and 0.363 (inactive).
For CARDVRSRRPAGNASASA [FS-1393], in that order: 0.0934 (inactive), 0.513 (inactive) and 0.621 (inactive).
On the same counts, the results for CALRKLGVPPAGNASASA [HC1615] are 0.313 (inactive), 0.845 (inactive) and 0.629 (inactive).
As to CAKAKRSVPPAGNASASA [FS-2540], the “furin cleavage Z-score” value runs as follows: (7.5 min) 9.65 (active); (15 min) 9.24 (active); (30 min) 7.46 (active).
Regarding CAPKSPPVPPAGNASASA [HC1320], the “furin cleavage Z-score” value is -0.644 (inactive) (7.5 min), 0.94 (inactive) (15 min) and -0.0681 (inactive) (30 min).
On the same counts, the results for CAPLKRSVSLAGNASASA [FS-2876] are 0.317 (inactive), 2.22 and 2.88.
Regarding CAGLKRSVSRAGNASASA [FS-2477], the “furin cleavage Z-score” value was -0.266 (inactive) (7.5 min), -1.67 (inactive) (15 min) and 0.712 (inactive) (30 min).
On the same counts, the results for CAKIKRSVSPAGNASASA [FS-2247] are 4.13 (active), 3.63 (active) and 4.32 (active).
As to CAQNVQLINTAGNASASA [HC365], the “furin cleavage Z-score” value was -0.00687 (inactive) (7.5 min), 0.24 (inactive) (15 min) and 0.289 (inactive) (30 min).
CAEVPCHRPSAGNASASA [HC2312]: the “furin cleavage Z-score” value by setting is: (7.5 min) 0.893 (inactive); (15 min) 0.385 (inactive); (30 min) 0.669 (inactive).
In the case of CAHAYRPGRRAGNASASA [FS-247], the “furin cleavage Z-score” value is, setting by setting: (7.5 min) -0.291 (inactive); (15 min) -0.643 (inactive); (30 min) 1.65.
On the same counts, the results for CAHAYRHRRLAGNASASA [FS-1531] are 0.687 (inactive), 2.16 and 3.53 (active).
On the same counts, the results for CAALCRHRRLAGNASASA [FS-154] are 4.73 (active), 5.6 (active) and 6.55 (active).
For CACTCGSSDLAGNASASA [HC722], in that order: -1.16 (inactive), -3.51 (inactive) and -0.486 (inactive).
With CAGIMHTRCHAGNASASA [HC1172], the “furin cleavage Z-score” value reads like this: (7.5 min) 1.75; (15 min) 2.22; (30 min) 0.438 (inactive).
For CARASRAKRRAGNASASA [FS-1477], in that order: 11.9 (active), 12.4 (active) and 8.04 (active).
Turning to CARATRKIGIAGNASASA [FS-2132], the “furin cleavage Z-score” value runs as follows: (7.5 min) -0.496 (inactive); (15 min) -1.56 (inactive); (30 min) -0.101 (inactive).
On the same counts, the results for CACPRRAKRRAGNASASA [FS-119] are 4.82 (active), 4.82 (active) and 5.05 (active).
For CARASRGGGGAGNASASA [FS-2891], in that order: -0.8 (inactive), -0.464 (inactive) and -0.232 (inactive).
For CARASRNKRPAGNASASA [FS-1559], in that order: 0.256 (inactive), -0.194 (inactive) and 0.132 (inactive).
Consider CARASRSIRIAGNASASA [FS-2893], for which the “furin cleavage Z-score” value (7.5 min) was 3.6 (active), the “furin cleavage Z-score” value (15 min) was 6.75 (active) and the “furin cleavage Z-score” value (30 min) was 7.27 (active).
